# Targets with a hit are over-represented here; the source holds about 8,800 in all. About 0.5% of all pairs of compound and target were hits. Values without a mark were called inactive.
# Tests used:
# Assay in all cases: log2 fold change, soluble protein after heating vs DMSO (PISA); higher = thermal stabilisation; K562 lysate, 10 uM; active = over 0.2 and 3.5 SD of the protein, either way, in both replicates (recomputed)
# alvocidib = compound: CN1CC[C@H](c2c(O)cc(O)c3c(=O)cc(-c4ccccc4Cl)oc23)[C@H](O)C1 [alvocidib]
# Procedure, shortened: (§1)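 Values give the log-two fold change in thermal stability against solvent controls, from duplicates. Crude K562 extract at 1 mg/mL protein, made by dounce homogenisation in PBS pH 7.4 with 1 mM MgCl2, was treated with 10 μM compound for 30 min. After 3 min heating across 48°C-58°C, aliquots were pooled, adjusted to 0.5% NP-40 at 4°C and centrifuged at 21,000xg for 90 min. The supernatant was measured by TMTpro 16plex LC-MS/MS with channel sums equalised.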
# Tubastatin A = compound: CN1CCc2c(c3ccccc3n2Cc2ccc(C(=O)NO)cc2)C1 [Tubastatin A]
# Procedure, shortened: as §1
# [1] = compound: CNC(=O)C1=CC=CC=C1NC2=NC(=NC=C2Cl)NC3=C(C=C(C=C3)N4CCOCC4)OC
# Procedure, shortened: as §1
# defactinib = compound: CNC(=O)c1ccc(Nc2ncc(C(F)(F)F)c(NCc3nccnc3N(C)S(C)(=O)=O)n2)cc1 [defactinib]
# Procedure, shortened: as §1
# [2] = compound: CNc1nc(-c2ccc3c(N)n[nH]c3c2)cc(N2C[C@@H](C(=O)NC3CCCCC3)CC[C@H]2C)n1
# Procedure, shortened: as §1
# encorafenib = compound: COC(=O)N[C@@H](C)CNc1nccc(-c2cn(C(C)C)nc2-c2cc(Cl)cc(NS(C)(=O)=O)c2F)n1 [encorafenib]
# Procedure, shortened: as §1
# [3] = compound: COC(=O)[C@H](CCSC)NC(=O)C1=C(C=C(C=C1)NC[C@H](CS)N)C2=CC=CC=C2
# Procedure, shortened: as §1
# alisertib = compound: COc1cc(Nc2ncc3c(n2)-c2ccc(Cl)cc2C(c2c(F)cccc2OC)=NC3)ccc1C(=O)O [alisertib]
# Procedure, shortened: as §1
# [4] = compound: COc1cc2nc(-c3cc(F)ccc3O)nc(N[C@@H]3CNC[C@H]3C(C)(C)O)c2cc1OC
# Procedure, shortened: as §1
# gefitinib = compound: COc1cc2ncnc(Nc3ccc(F)c(Cl)c3)c2cc1OCCCN1CCOCC1 [gefitinib]
# Procedure, shortened: as §1
# lapatinib = compound: CS(=O)(=O)CCNCc1ccc(-c2ccc3ncnc(Nc4ccc(OCc5cccc(F)c5)c(Cl)c4)c3c2)o1 [lapatinib]
# Procedure, shortened: as §1
# pictilisib = compound: CS(=O)(=O)N1CCN(Cc2cc3nc(-c4cccc5[nH]ncc45)nc(N4CCOCC4)c3s2)CC1 [pictilisib]
# Procedure, shortened: as §1
# crizotinib = compound: C[C@@H](Oc1cc(-c2cnn(C3CCNCC3)c2)cnc1N)c1c(Cl)ccc(F)c1Cl [crizotinib]
# Procedure, shortened: as §1
# [5] = compound: C[C@H](C1=CC=C(C=C1)C(=O)NC2=C3C=CNC3=NC=C2)N
# Procedure, shortened: as §1
# duvelisib = compound: C[C@H](Nc1ncnc2nc[nH]c12)c1cc2cccc(Cl)c2c(=O)n1-c1ccccc1 [duvelisib]
# Procedure, shortened: as §1
# gandotinib = compound: Cc1cc(Nc2cc(CN3CCOCC3)c3nc(C)c(Cc4ccc(Cl)cc4F)n3n2)n[nH]1 [gandotinib]
# Procedure, shortened: as §1
# tozasertib = compound: Cc1cc(Nc2cc(N3CCN(C)CC3)nc(Sc3ccc(NC(=O)C4CC4)cc3)n2)n[nH]1 [tozasertib]
# Procedure, shortened: as §1
# doramapimod = compound: Cc1ccc(-n2nc(C(C)(C)C)cc2NC(=O)Nc2ccc(OCCN3CCOCC3)c3ccccc23)cc1 [doramapimod]
# Procedure, shortened: as §1
# bafetinib = compound: Cc1ccc(NC(=O)c2ccc(CN3CC[C@H](N(C)C)C3)c(C(F)(F)F)c2)cc1Nc1nccc(-c2cncnc2)n1 [bafetinib]
# Procedure, shortened: as §1
# [6] = compound: Cc1cccc(CC(=O)N2CCc3c2ccc(-c2cn(C)c4ncnc(N)c24)c3F)n1
# Procedure, shortened: as §1
# Chain of UniProt Q9UBQ6 (Q9UBQ6 whole entry, looked up): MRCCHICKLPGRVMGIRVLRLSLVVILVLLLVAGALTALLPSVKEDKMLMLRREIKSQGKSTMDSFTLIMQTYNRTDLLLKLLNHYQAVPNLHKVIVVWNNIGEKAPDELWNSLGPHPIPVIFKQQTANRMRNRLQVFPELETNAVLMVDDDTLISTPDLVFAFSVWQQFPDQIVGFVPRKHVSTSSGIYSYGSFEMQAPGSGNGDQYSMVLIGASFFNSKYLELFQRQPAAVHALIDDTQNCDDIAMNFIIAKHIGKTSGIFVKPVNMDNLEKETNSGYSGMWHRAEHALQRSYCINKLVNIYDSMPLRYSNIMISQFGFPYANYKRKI
# Chain of UniProt Q9NR50 (Q9NR50 whole entry, looked up): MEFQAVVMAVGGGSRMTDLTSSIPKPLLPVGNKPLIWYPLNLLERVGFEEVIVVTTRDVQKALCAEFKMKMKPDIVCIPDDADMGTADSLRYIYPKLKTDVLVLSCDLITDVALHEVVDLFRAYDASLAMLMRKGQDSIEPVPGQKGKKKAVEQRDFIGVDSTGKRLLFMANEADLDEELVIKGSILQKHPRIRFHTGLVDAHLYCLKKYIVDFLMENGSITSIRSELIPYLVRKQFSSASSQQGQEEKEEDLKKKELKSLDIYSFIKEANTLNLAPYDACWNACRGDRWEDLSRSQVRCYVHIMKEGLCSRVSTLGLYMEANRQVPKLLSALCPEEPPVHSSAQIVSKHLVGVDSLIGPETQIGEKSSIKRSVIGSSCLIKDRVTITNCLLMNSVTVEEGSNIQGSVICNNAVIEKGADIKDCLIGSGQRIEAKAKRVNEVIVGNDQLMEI
# Chain of UniProt O95466 (O95466 whole entry, looked up): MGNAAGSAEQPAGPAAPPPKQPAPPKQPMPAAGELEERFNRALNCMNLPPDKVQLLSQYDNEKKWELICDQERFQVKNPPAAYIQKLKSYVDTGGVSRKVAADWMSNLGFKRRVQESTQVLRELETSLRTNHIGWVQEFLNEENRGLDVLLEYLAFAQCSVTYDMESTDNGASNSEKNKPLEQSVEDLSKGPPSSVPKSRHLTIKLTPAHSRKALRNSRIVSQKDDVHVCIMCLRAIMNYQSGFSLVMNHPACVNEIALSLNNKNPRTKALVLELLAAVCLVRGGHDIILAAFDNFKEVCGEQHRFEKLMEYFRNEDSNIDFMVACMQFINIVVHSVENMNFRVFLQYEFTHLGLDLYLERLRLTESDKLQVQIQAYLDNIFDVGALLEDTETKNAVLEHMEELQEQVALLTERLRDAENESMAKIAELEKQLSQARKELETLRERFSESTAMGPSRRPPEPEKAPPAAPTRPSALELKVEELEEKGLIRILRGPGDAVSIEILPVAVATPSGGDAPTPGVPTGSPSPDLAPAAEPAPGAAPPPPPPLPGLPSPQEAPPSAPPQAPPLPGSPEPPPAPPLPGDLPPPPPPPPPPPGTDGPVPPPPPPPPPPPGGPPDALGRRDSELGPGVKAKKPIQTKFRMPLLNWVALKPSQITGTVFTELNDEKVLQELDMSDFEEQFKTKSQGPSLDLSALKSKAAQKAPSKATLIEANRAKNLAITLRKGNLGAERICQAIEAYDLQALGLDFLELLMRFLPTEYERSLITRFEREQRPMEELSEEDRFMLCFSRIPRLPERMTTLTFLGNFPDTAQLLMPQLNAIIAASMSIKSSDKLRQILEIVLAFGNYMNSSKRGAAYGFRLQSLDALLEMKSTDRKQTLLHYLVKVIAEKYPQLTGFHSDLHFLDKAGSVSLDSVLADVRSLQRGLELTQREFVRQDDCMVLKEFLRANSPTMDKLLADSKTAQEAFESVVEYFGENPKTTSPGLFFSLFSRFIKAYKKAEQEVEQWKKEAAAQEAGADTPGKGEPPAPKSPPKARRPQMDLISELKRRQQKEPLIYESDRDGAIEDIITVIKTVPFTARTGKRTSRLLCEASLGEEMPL
# Chain of UniProt P41214 (P41214 whole entry, looked up): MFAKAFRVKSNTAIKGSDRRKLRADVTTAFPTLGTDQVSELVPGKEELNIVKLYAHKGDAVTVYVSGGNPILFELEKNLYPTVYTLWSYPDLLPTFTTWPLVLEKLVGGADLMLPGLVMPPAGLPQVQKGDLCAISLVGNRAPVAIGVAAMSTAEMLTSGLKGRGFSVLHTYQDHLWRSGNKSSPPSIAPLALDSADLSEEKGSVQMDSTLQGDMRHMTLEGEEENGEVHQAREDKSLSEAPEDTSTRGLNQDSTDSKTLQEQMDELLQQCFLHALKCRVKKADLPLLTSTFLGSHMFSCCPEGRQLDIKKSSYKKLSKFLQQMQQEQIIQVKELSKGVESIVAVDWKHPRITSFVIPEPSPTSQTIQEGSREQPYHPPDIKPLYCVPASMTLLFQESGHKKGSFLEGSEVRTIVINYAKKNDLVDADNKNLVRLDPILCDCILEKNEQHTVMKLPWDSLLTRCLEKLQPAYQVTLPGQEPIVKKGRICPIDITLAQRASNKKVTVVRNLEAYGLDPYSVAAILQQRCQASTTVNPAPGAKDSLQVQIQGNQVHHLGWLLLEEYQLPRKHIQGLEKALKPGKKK
# Chain of UniProt O94905 (O94905 whole entry, looked up): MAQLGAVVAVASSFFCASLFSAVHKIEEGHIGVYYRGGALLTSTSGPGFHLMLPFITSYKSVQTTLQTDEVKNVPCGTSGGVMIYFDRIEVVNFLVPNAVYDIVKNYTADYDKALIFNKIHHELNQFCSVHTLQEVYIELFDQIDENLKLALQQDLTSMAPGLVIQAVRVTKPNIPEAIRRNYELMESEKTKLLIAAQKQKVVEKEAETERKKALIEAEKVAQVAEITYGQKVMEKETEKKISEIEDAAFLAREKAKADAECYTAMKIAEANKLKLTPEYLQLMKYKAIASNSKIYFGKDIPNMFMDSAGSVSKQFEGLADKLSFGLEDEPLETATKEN
# Chain of UniProt P51114 (P51114 whole entry, looked up): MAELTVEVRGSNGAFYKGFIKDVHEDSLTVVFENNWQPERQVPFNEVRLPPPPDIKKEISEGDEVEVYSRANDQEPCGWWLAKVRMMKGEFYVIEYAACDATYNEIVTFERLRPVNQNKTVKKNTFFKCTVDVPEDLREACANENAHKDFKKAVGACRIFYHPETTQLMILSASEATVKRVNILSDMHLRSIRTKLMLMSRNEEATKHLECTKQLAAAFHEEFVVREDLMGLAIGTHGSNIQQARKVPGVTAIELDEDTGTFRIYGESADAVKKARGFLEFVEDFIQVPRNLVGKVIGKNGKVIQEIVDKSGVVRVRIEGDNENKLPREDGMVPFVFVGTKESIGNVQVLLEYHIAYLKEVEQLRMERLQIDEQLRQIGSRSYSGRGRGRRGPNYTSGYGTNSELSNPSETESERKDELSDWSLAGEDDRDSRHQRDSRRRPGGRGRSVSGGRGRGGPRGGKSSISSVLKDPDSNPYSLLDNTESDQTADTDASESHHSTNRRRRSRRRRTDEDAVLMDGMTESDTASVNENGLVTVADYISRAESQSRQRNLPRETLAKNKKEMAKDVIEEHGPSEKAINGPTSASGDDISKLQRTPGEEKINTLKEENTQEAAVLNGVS
# Chain of UniProt P09104 (P09104 whole entry, looked up): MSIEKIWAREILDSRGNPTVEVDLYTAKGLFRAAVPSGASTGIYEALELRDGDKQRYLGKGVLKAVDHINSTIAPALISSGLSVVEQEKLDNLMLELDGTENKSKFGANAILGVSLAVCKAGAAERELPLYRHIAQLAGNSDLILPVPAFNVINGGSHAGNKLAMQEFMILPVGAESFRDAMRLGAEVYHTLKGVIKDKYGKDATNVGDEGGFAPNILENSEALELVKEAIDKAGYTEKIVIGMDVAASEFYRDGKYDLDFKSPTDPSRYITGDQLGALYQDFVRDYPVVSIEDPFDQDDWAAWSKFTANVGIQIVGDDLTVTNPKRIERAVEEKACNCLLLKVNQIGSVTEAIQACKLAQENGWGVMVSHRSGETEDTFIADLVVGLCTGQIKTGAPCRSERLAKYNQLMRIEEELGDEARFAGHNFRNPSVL
# Chain of UniProt Q9UJY4 (Q9UJY4 whole entry, looked up): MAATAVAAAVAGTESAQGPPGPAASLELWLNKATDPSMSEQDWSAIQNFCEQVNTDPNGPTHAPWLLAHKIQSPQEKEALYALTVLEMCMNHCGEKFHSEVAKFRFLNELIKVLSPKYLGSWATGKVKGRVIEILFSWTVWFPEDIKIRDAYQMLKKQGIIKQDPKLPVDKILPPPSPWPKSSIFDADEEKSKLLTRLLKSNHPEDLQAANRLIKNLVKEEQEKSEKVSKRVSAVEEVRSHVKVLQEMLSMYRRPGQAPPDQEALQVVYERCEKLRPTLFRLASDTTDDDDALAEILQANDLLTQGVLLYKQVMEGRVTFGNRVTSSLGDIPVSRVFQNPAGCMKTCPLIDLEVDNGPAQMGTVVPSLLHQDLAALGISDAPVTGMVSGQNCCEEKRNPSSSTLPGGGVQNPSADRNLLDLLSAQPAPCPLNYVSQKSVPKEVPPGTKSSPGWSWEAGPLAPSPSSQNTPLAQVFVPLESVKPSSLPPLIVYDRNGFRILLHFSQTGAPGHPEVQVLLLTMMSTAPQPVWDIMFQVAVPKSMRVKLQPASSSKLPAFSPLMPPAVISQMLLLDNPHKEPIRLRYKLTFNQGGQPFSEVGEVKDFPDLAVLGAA
# Chain of UniProt O75616 (O75616 whole entry, looked up): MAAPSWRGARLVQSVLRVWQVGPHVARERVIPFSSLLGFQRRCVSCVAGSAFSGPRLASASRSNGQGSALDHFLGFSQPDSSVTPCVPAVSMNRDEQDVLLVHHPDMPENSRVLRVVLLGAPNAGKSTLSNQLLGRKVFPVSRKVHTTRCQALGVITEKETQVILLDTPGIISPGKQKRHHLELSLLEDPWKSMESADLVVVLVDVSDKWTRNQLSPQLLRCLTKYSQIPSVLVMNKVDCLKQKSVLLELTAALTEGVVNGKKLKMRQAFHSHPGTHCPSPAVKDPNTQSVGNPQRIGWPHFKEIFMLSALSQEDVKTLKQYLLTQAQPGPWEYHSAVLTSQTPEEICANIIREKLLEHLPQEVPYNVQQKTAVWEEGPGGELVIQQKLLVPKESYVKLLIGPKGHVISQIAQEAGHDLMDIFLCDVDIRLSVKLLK
Target,log2 fold change (alvocidib),log2 fold change (Tubastatin A),log2 fold change [1],log2 fold change (defactinib),log2 fold change [2],log2 fold change (encorafenib),log2 fold change [3],log2 fold change (alisertib),log2 fold change [4],log2 fold change (gefitinib),log2 fold change (lapatinib),log2 fold change (pictilisib),log2 fold change (crizotinib),log2 fold change [5],log2 fold change (duvelisib),log2 fold change (gandotinib),log2 fold change (tozasertib),log2 fold change (doramapimod),log2 fold change (bafetinib),log2 fold change [6]
ERAL1 (UniProt O75616),0.005,-0.151,-0.03,0.027,-0.015,-0.018,0.058,-0.008,0.016,0.02,0.075,-0.025,-0.035,-0.152,0.014,0.321 (active),0.041,0.006,-0.079,0.03
GEMIN5 (UniProt Q8TEQ6),0.023,-0.21,0.027,0.031,-0.007,0.011,0.057,0.014,-0.019,-0.032,-0.025,-0.006,-0.069,-0.029,0.001,-0.087,0.009,0.012,-0.053,0.017
GGA2 (UniProt Q9UJY4),0.002,-0.085,0.003,-0.029,-0.018,0.002,0.01,0.038,0.023,-0.025,-0.024,-0.037,-0.029,0.023,-0.002,-0.131,0.007,-0.024,-0.046,-0.004
FAM120B (UniProt Q96EK7),-0.005,-0.063,0.016,0.073,-0.02,0.029,0.034,-0.007,-0.001,0.021,0.041,-0.012,-0.021,-0.018,-0.021,-0.051,-0.064,0.021,-0.045,0.045
EXTL2 (UniProt Q9UBQ6),-0.016,0,0.009,0.037,0.104,0.168,-0.048,-0.021,-0.005,-0.111,-0.071,-0.282,0.032,-0.138,-0.001,0.106,0.028,0.058,-0.02,-0.006
ERLIN2 (UniProt O94905),0.164,0.016,0.005,0.002,0,0.045,-0.164,0,-0.06,0.005,-0.015,-0.091,-0.004,0.304 (active),0.003,-0.077,0.02,0.043,-0.015,-0.114
DSN1 (UniProt Q9H410),-0.046,-0.087,0.076,0.059,0.04,0.006,0.107,-0.005,0.004,0,0.009,-0.027,-0.016,-0.051,0.004,0.008,0.015,-0.037,-0.026,0.021
"ENO1, A0A2R8YEM5",-0.256,0.104,0.021,0.043,0.002,0.031,-0.035,0.006,-0.001,0.035,-0.016,-0.037,0.017,-0.469 (active),0,0.185,0.001,-0.006,0.036,0.244 (active)
FMNL1 isoform 3 (UniProt O95466),0.011,-0.053,0.015,0.021,0.015,0.093,0.018,0.029,0.044,-0.061,0.058,0.005,-0.013,0.044,0,-0.056,-0.051,0.048,-0.055,0.042
GAPVD1 isoform 6 (UniProt Q14C86),0.01,-0.112,0.015,0.018,-0.04,0.014,0.097,0.005,-0.017,-0.012,0,-0.017,-0.023,0.054,0.011,-0.088,-0.002,0.025,-0.022,-0.018
"FADS1, A0A0A0MR51",0.03,0.1,0.158,0.084,0.011,-0.055,0.03,-0.008,-0.067,-0.001,0.203,-0.087,-0.003,-0.024,-0.029,0.559 (active),0.041,0.018,0.027,0.083
ENO2 (UniProt P09104),-0.279 (active),0.024,-0.018,-0.007,0.073,0.032,0.086,-0.025,-0.014,-0.021,0.01,0.012,-0.009,-0.358 (active),0.04,0.214,-0.111,-0.012,-0.014,0.264 (active)
EIF2B3 (UniProt Q9NR50),0.071,-0.103,-0.009,0.008,-0.012,-0.007,0.057,-0.016,-0.007,-0.041,-0.007,-0.021,-0.061,0.234 (active),0.016,-0.115,-0.035,0.012,-0.024,-0.047
DYNC1I2 isoform 5 (UniProt Q13409),0.002,0.007,-0.021,-0.011,0.012,-0.007,-0.012,-0.011,0.004,0.006,-0.003,-0.017,-0.003,-0.004,-0.002,0.009,0.012,0.006,0.03,-0.003
EIF2D (UniProt P41214),0.017,-0.083,0.003,0.033,-0.024,-0.014,0.164,0.013,-0.018,-0.031,-0.002,-0.014,-0.067,0.024,0.022,-0.084,0.029,0.032,-0.063,-0.01
FXR1 (UniProt P51114),-0.028,-0.176,0.02,-0.043,-0.039,0.057,0.035,-0.012,0.012,-0.022,-0.026,-0.052,-0.006,-0.106,0.023,-0.02,0.008,0.065,-0.03,0.05

# Source: the supplement of paper PMC10849652
